Source: PubChem BioAssay
“And” between values parts separate entries of the source, which are not always exact repeats. Identical values can stand only once. The source made the active and inactive calls.

Key:
[1] = test system: XIP peptide (Xip251-270) binding; experiment: XIP fragment 251-270 binding compounds – biochemical, small-molecule microarray, fluorescence 635/667 nm, 0.1 µg/mL protein, primary screen (AID 1182); conditions: fluorescent protein binding, 635 nm, higher = more signal, called active from +8 up or from −8 down
[2] = test system: XIP peptide (Xip251-270); experiment: compounds binding XIP fragment 251-270 – biochemical, small-molecule microarray, fluorescence 635/667 nm, 0.5 µg/mL protein, primary screen (AID 1183); conditions: fluorescence 635 nm, higher = more signal
[3] = blood-stage malaria parasite viability loss – strain 3D7, DAPI fluorescence, 100 nL, primary screen (AID 1184);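 note: parasites grown inside human red blood cells in medium with human serum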; conditions: P. falciparum 3D7 growth, 3 d, higher = more signal
[4] = target: Homeobox protein Hox-A13 (Mus musculus) (UniProt Q62424); experiment: disruptors of Hoxa13 oligonucleotide interaction – biochemical, fluorescence polarization, labeled oligonucleotide, primary screen (AID 1185); conditions: Hoxa13:DNA binding, 15 min, higher = more signal, called active from +8 up or from −8 down
Sequence of Homeobox protein Hox-A13 (Mus musculus) (Q62424 whole entry, looked up): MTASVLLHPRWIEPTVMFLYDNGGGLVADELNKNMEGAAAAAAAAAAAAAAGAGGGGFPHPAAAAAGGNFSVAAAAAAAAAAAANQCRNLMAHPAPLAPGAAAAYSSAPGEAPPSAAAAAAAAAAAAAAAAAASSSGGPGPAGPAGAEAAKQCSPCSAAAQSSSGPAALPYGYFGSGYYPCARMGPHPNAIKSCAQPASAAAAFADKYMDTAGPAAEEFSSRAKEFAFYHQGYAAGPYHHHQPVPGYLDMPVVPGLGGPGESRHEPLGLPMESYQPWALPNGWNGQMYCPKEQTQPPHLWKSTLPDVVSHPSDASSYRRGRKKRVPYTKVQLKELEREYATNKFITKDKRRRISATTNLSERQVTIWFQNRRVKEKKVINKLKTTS

CC(C)=NOC[C@@H](O)COCc1ccco1
composite z-score [1]: -0.651 (inactive)
composite z-score [2]: 0.258
z-score [3]: 0.814
z-score [4]: -1.15 (inactive)

CCOC(=O)NN=C1C[C@@H](O)[C@@H](O)[C@@H]2[C@@H]3C(=O)N(Cc4ccccc4)C(=O)[C@@H]3CC[C@@H]12
composite z-score [1]: -0.479 (inactive)
composite z-score [2]: 0.0853
z-score [3]: -0.647
z-score [4]: -0.411 (inactive)

Cc1cc2c(nc1C)CCCN2CC(O)CN1CCCc2nc(-c3ccc(Br)cc3)ccc21 (stereo not drawn)
composite z-score [1]: 1.5 (inactive) and 4.73 (inactive)
composite z-score [2]: 0.719 and 0.327
z-score [3]: -0.614 and 0.112
z-score [4]: -7.89 (inactive) and -7.9 (inactive)

Cc1ccc(S(=O)(=O)N[C@H]2COC(=O)[C@@H](C)COC(=O)[C@H](C)NC(=O)CC=C[C@H]2C)cc1
composite z-score [1]: 0.0287 (inactive)
composite z-score [2]: -0.188
z-score [3]: -0.208
z-score [4]: -0.0362 (inactive)

Cc1ccc(S(=O)(=O)OC[C@@H]2CN3[C@@H](CC[C@@H](C)[C@@H]3c3ccc(Br)cc3)C(=O)O2)cc1
composite z-score [1]: 0.589 (inactive) and -0.699 (inactive)
composite z-score [2]: 0.432 and 0.299
z-score [3]: -0.17 and -0.013
z-score [4]: 0.16 (inactive) and 0.956 (inactive)

COC(=O)C1=C(C)N(Cc2ccccc2)[C@]23O[C@](C(=O)OC)(C(=O)N2[C@@H]1c1ccccc1)[C@H]1C(=O)N(c2ccccc2)C(=O)[C@H]13
composite z-score [1]: 0.229 (inactive) and 0.555 (inactive)
composite z-score [2]: -0.275 and -0.308
z-score [3]: -0.391 and 1.02
z-score [4]: -2.26 (inactive) and -1.88 (inactive)

COc1ccc(-c2ccc3c(n2)CCCN3CC(O)CN2CCCc3nc(-c4ccc(Br)cc4)ccc32)cc1 (stereo not drawn)
composite z-score [1]: 0.947 (inactive) and 1.14 (inactive)
composite z-score [2]: 0.717 and 0.257
z-score [3]: -0.309 and 0.613
z-score [4]: -3.36 (inactive) and -1.95 (inactive)

CCOC(=O)NN=C1C[C@@H](O)[C@@H](O)[C@@H]2[C@@H]3C(=O)N(Cc4ccc5c(c4)OCO5)C(=O)[C@@H]3CC[C@@H]12
composite z-score [1]: 0.483 (inactive)
composite z-score [2]: 0.586
z-score [3]: 0.132
z-score [4]: -0.24 (inactive)

CO[C@@H]1COC(=O)CC=C[C@H](C)[C@@H](NS(=O)(=O)c2ccc(C)cc2)COC(=O)CC=C[C@@H]1C
composite z-score [1]: 1.11 (inactive) and 0.147 (inactive)
composite z-score [2]: 0.77 and 0.481
z-score [3]: 0.707 and -0.283
z-score [4]: -1.05 (inactive) and -2.69 (inactive)

CO[C@H]1COC(=O)CC=C[C@H](C)[C@H](OC)COC(=O)[C@@H](C)COC(=O)CC=C[C@@H]1C
composite z-score [1]: -0.205 (inactive) and 0.308 (inactive)
composite z-score [2]: 0.602 and -0.337
z-score [3]: 0.298 and 0.795
z-score [4]: 0.397 (inactive) and 0.774 (inactive)

CO[C@@H]1COC(=O)[C@H](Cc2ccccc2)NC(=O)CC=C[C@@H](C)[C@H](OC)COC(=O)[C@@H](C)NC(=O)CC=C[C@H]1C
composite z-score [1]: 0.219 (inactive) and 0.97 (inactive)
composite z-score [2]: 0.499 and 0.535
z-score [3]: -0.446 and 0.677
z-score [4]: -0.525 (inactive) and -0.47 (inactive)

CO[C@H]1COC(=O)CC=C[C@@H](C)COC(=O)[C@@H](OCc2ccccc2)C=C[C@@H]1C
composite z-score [1]: -0.147 (inactive)
composite z-score [2]: -0.106
z-score [3]: 0.56
z-score [4]: -0.383 (inactive)

CCOC(=O)[C@H](Cc1ccccc1)NC(=O)CCC1CC(OC(=O)NCc2cccc3ccccc23)CC2(CCCC(COC(=O)NCCCN3CCCC3=O)O2)O1 (stereo partly drawn)
composite z-score [1]: 0.684 (inactive)
composite z-score [2]: 0.351
z-score [3]: -1.63
z-score [4]: -4.68 (inactive)

COC(=O)C1=C(C)N(Cc2ccccc2)[C@]23O[C@](C(=O)OC)(C(=O)N2[C@@H]1c1ccccc1)[C@@H](C(=O)OC)[C@H]3C(=O)OC
composite z-score [1]: 1.4 (inactive) and -0.409 (inactive)
composite z-score [2]: -0.0215 and 0.118
z-score [3]: -0.0831 and 0.255
z-score [4]: -4.02 (inactive) and -0.38 (inactive)

COC(=O)C1=C(C)N(Cc2ccccc2)C2=C(C(C)=O)[C@H](c3ccccc3)[C@@](O)(C(=O)OC)C(=O)N2[C@@H]1c1ccccc1
composite z-score [1]: 0.284 (inactive) and -0.864 (inactive)
composite z-score [2]: 0.727 and -1.64
z-score [3]: 0.512 and -0.515
z-score [4]: -4.62 (inactive) and 0.136 (inactive)

CC(C)=NOCc1ccc(-c2cn([C@@H]3COC[C@H]3O)nn2)cc1
composite z-score [1]: 0.364 (inactive)
composite z-score [2]: -0.149
z-score [3]: 1.76
z-score [4]: -0.221 (inactive)

CCCNC(=O)OC[C@H]1O[C@H](CCON=C(C)CCN2CCc3nc(-c4ccccc4)c(-c4ccccc4)cc3C2)C=C[C@@H]1Oc1ccc(OC)cc1
composite z-score [1]: -0.377 (inactive)
composite z-score [2]: 0.201
z-score [3]: -0.821
z-score [4]: -2.84 (inactive)

COc1ccc(COC(=O)NN=C2C[C@@H](O)[C@@H](O)[C@@H]3[C@@H]4C(=O)N(C(C)(C)C)C(=O)[C@@H]4CC[C@H]23)cc1
composite z-score [1]: 2.23 (inactive)
composite z-score [2]: 0.801
z-score [3]: 0.189
z-score [4]: 0.471 (inactive)

CCCC[C@@H]1CN2[C@@H](CC[C@@H](C)[C@@H]2c2ccc(Br)cc2)C(=O)O1
composite z-score [1]: 0.177 (inactive) and 0.122 (inactive)
composite z-score [2]: 0.712 and 0.647
z-score [3]: 0.524 and 0.888
z-score [4]: -3.5 (inactive) and -2.53 (inactive)

C[C@@H](c1ccccc1)N1C(=O)[C@H]2[C@H]3[C@H](O)[C@H](O)CC(=O)[C@@H]3CC[C@H]2C1=O
composite z-score [1]: -0.415 (inactive)
composite z-score [2]: 0.403
z-score [3]: 0.241
z-score [4]: 0.063 (inactive)

C[C@@H]1CC[C@@H](C(=O)O)N[C@H]1c1ccc(-c2ccco2)cc1
composite z-score [1]: 1.06 (inactive)
composite z-score [2]: 0.827
z-score [3]: -0.25
z-score [4]: -1.59 (inactive)

COC(=O)CC=C[C@@H](C)[C@@H](CO)NS(=O)(=O)c1ccc(C)cc1
composite z-score [1]: -0.468 (inactive) and 0.212 (inactive)
composite z-score [2]: 0.169 and 0.315
z-score [3]: -0.106 and 0.0276
z-score [4]: 0.0308 (inactive) and -1.12 (inactive)

COC(=O)C1=C(C)N(Cc2ccccc2)[C@]23O[C@](C(=O)OC)(C(=O)N2[C@@H]1c1ccccc1)[C@H]1C(=O)N(C)C(=O)[C@H]13
composite z-score [1]: 0.0247 (inactive) and -0.317 (inactive)
composite z-score [2]: 0.706 and -0.282
z-score [3]: -0.979 and 0.027
z-score [4]: -3.58 (inactive) and -1.73 (inactive)

O=C1[C@H]2[C@H]3[C@H](O)[C@H](O)CC(=NOCc4ccccc4)[C@H]3CC[C@H]2C(=O)N1Cc1ccccc1
composite z-score [1]: -0.0784 (inactive)
composite z-score [2]: 0.0748
z-score [3]: -1.76
z-score [4]: -1.09 (inactive)

COC(=O)C1=C(C)N(Cc2ccccc2)C2=C3C(=O)N(c4ccccc4)C(=O)[C@@H]3[C@@](O)(C(=O)OC)C(=O)N2[C@@H]1c1ccccc1
composite z-score [1]: 0.357 (inactive) and 0.908 (inactive)
composite z-score [2]: 0.673 and 0.243
z-score [3]: -0.441 and 0.347
z-score [4]: -3.12 (inactive) and -0.385 (inactive)

C[C@@H]1CC[C@H]2C(=O)N3[C@@H](CC[C@@H](C)[C@@H]3c3ccc(-c4ccco4)cc3)C(=O)N2[C@H]1c1ccc(-c2ccco2)cc1
composite z-score [1]: 1.47 (inactive)
composite z-score [2]: 0.827 and 0.789
z-score [3]: 0.376 and 0.75
z-score [4]: -1.46 (inactive) and 0.517 (inactive)

Cc1ccc(S(=O)(=O)N[C@H]2COC(=O)[C@@H](Cc3ccccc3)NC(=O)[C@@H](C)COC(=O)CC=C[C@@H]2C)cc1
composite z-score [1]: 0.124 (inactive) and 0.125 (inactive)
composite z-score [2]: 0.174 and -0.0928
z-score [3]: -0.446 and -1.34
z-score [4]: 0.469 (inactive) and -3.02 (inactive)

CO[C@H]1COC(=O)[C@H](C)NC(=O)CC=C[C@@H](C)[C@H](OC)COC(=O)CC=C[C@@H]1C
composite z-score [1]: 0.195 (inactive)
composite z-score [2]: 0.394
z-score [3]: 0.459
z-score [4]: -0.298 (inactive)

C[C@@H]1CN2[C@@H](CC[C@@H](C)[C@@H]2c2ccc(Br)cc2)C(=O)O1
composite z-score [1]: -0.0537 (inactive) and -1.1 (inactive)
composite z-score [2]: -0.252 and 0.581
z-score [3]: -0.218 and 0.559
z-score [4]: 0.101 (inactive) and -0.0592 (inactive)

CON(C)C(=O)c1nnc2c3ccccc3n(S(=O)(=O)c3ccc(C)cc3)c2n1
composite z-score [1]: 0.41 (inactive) and 0.536 (inactive)
composite z-score [2]: 0.632 and 0.305
z-score [3]: -0.248 and -0.675
z-score [4]: -5.36 (inactive) and -5.11 (inactive)

CC(C)=NO[C@@H](C)c1cc(-c2c(C)cc(C)cc2C)no1
composite z-score [1]: -0.386 (inactive)
composite z-score [2]: 0.303
z-score [3]: -0.876
z-score [4]: 0.387 (inactive)

CC(=O)OC[C@H]1O[C@H](C#CC(C)(C)C)C=C[C@@H]1OC(C)=O
composite z-score [1]: 0.853 (inactive)
composite z-score [2]: 0.575
z-score [3]: 1.32
z-score [4]: -2.75 (inactive)

CCOC(=O)CCN1C(=O)[C@H]2[C@H]3[C@H](O)[C@H](O)CC(=NNC(=O)OCC)[C@@H]3CC[C@H]2C1=O
composite z-score [1]: 0.872 (inactive)
composite z-score [2]: 0.466
z-score [3]: 2.07
z-score [4]: 0.0438 (inactive)

COC(=O)C1=C(C)N(Cc2ccccc2)C2=C3C(=O)N(C)C(=O)[C@@H]3[C@@](O)(C(=O)OC)C(=O)N2[C@@H]1c1ccccc1
composite z-score [1]: 0.214 (inactive) and -0.566 (inactive)
composite z-score [2]: 0.0447 and 0.0893
z-score [3]: 0.557 and 0.251
z-score [4]: -1.2 (inactive) and -0.234 (inactive)

COc1ccc(O[C@H]2C=C[C@@H](c3ccccc3)O[C@@H]2COC(=O)CCC(C)=NO[C@H](C)c2cn([C@H](CO)Cc3ccccc3)nn2)cc1
composite z-score [1]: 0.31 (inactive) and 0.164 (inactive)
composite z-score [2]: 0.238 and 0.548
z-score [3]: -1.46 and -1.1
z-score [4]: -5.26 (inactive) and -4.59 (inactive)

CO[C@@H]1COC(=O)CC=C[C@H](C)COC(=O)[C@H](C)NC(=O)CC=C[C@H]1C
composite z-score [1]: -0.0437 (inactive)
composite z-score [2]: 0.195
z-score [3]: -0.233
z-score [4]: -0.16 (inactive)

COC(=O)C1=C(C)N(Cc2ccccc2)C2=C3C(=O)CCC[C@@H]3[C@@](O)(C(=O)OC)C(=O)N2[C@@H]1c1ccccc1
composite z-score [1]: 0.995 (inactive) and 0.0397 (inactive)
composite z-score [2]: 0.135 and -0.554
z-score [3]: 0.0894 and 0.169
z-score [4]: -0.77 (inactive) and -1.47 (inactive)
